Molecules are shown by their SMILES. About 83,000 compounds went through this panel and 20% of them were active in at least one assay; those are over-represented in the sample as a whole.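 Method: cells in 96-well plates; compound added at one concentration; 48 h incubation; percent growth measured; values under 10 scored active.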 Activity calls are given as the source filed them.

The subject of this test is SN12C renal. The test is described as follows: NCI-60 one-dose screen, 48 h (100 = growth as untreated, 0 = no growth, -100 = all killed). The settings on record: 10 µM unless noted. The protocol:
Growth inhibition of the SN12C human tumor cell line is measured as a screen for anti-cancer activity. Cells are grown in 96 well plates and exposed to the test compound for 48 hours. Compounds are tested at a single concentration, which is 10^-5 M for most compounds. The reported endpoint is percent growth (GI% or GIPRCNT), where numbers from 0 - 100% represent growth inhibition, and numbers from -100% - 0 represent cell death. For example, a value of 40 represents 60% growth inhibition. A value of 0 means no net growth occurred over the course of the experiment. A value of -40 indicates 40% of cells at the beginning of the experiment died by the end of the experiment. A value of -100 means all cells are dead at the end of the experiment.
NCI-60 Human Tumor Cell Lines Screen was performed using the standard one-dose NCI protocol, which is described in more detail at https://dtp.cancer.gov/discovery_development/nci-60/default.htm.
Compounds with GIPRCNT values below 10 were considered active. Activity score was based on GIPRCNT using the following formula: […]
Score is 0 for GIPRCNT values of 100 or above, 50 for GIPRCNT values of 0, and 100 for GIPRCNT values of -100.
As to `O=C(Nc1cc(Cl)cc(Cl)c1)Nc1nc2ccc([N+](=O)[O-])cc2s1`, the growth is 2.15% (active). With `CNC(=O)c1cc(Oc2ccc3nc(NC(=O)c4cccc(C(F)(F)F)c4)sc3c2)ccn1` the figure was 96% (inactive).

On to `Oc1ccc(CSc2nnc(-c3ccncc3)o2)c2cccnc12`, for which the growth was 7.4% (active). With `O=C1Nc2ccc(Cl)cc2/C1=C/c1ccc(OCc2ccc(F)cc2)cc1` the figure was 93.9% (inactive).

Turning to `CCCCCc1ccc(S(=O)(=O)N(C(C)=O)c2cccc(-c3csc(N(CCN4CCN(C)CC4)C(C)=O)n3)c2)cc1`, the growth was 62.6% (inactive). With `CN(c1ccc(F)cc1)S(=O)(=O)c1ccc(-c2cnc(C3CC3)o2)cc1` the figure was 37.3% (inactive); with `CCCCCCNC(=O)Oc1ccc(/C(=C(/C)c2ccc(OC)cc2)c2ccc(OCCN3CCCC3)cc2)cc1`, 82.3% (inactive); with `C/C(=C(/c1ccc(O)cc1)c1ccc(OCCN(C)C)cc1)c1ccc(Cl)cc1`, 59.1% (inactive). On to `CC(=O)C1=NN(c2ccc(Cl)cc2)C(=O)CN1C`, for which the growth was 102% (inactive).

As for `CN(C)c1ncc(/C=C2\SC(=S)N(Cc3ccccc3Cl)C2=O)s1`, the growth is 68.7% (inactive). With `COc1cc(/C=C/C(=O)c2ccc(NC(=O)CSc3nnc(-c4ccc5nc(-c6ccccc6)[nH]c5c4)o3)cc2)cc(OC)c1OC` the figure was 90.8% (inactive); with `C/C(Cc1ccc(Cl)cc1)=C(/c1ccccc1)c1ccc(OCCN)cc1`, 103% (inactive); with `Cc1csc(Nc2cccc(Nc3nc(C)cs3)c2)n1`, 88.2% (inactive).

Consider `Cc1cn(-c2cc(NC(=O)c3cncc(C#Cc4cnc5ccc(O[C@@H]6CCOC6)nn45)c3)cc(C(F)(F)F)c2)cn1`, for which the growth was -8.41% (active). With `N#Cc1ccc(S(=O)(=O)Nc2ccc(-c3cnc(N)[nH]3)cc2)cc1` the figure was 102% (inactive); with `CC1(C)CC[C@]2(C(=O)O)CC[C@]3(C)C(=CCC4[C@@]5(C)C[C@@H](O)[C@@H]6OC(c7cccc([N+](=O)[O-])c7)OC[C@@]6(C)C5CC[C@]43C)C2C1` (stereo not given in full), 62% (inactive). On to `CCNC(=O)Oc1ccc(/C(=C(/C)c2ccc(Cl)cc2)c2ccc(OCCN3CCCC3)cc2)cc1`, for which the growth was 75.4% (inactive). Take `O=S(=O)(Nc1ccc(C2CC2)cc1)c1ccc(-c2cnc(C3CC3)o2)cc1`: the growth is 75% (inactive).

Take `O=C(CN1C(=O)S/C(=C\c2ccccc2)C1=O)Nc1ccc(C(=O)/C=C/c2cc3ccccc3nc2Cl)cc1`: the growth is 91.2% (inactive). With `CS(=O)c1nccc(-c2c(-c3ccc(F)c(OCCc4ccccc4)c3)nc3sccn23)n1` (stereo not given) the figure was 93.7% (inactive); with `COc1ccc(/C=C/C(=O)c2nnn(-c3ccc(C(=O)O)cc3)c2C)cc1OC`, 92.2% (inactive). With `CCN1CCN(Cc2ccc(C(=O)Nc3nc4ccc(Oc5ccnc(C(=O)NC)c5)cc4s3)cc2C(F)(F)F)CC1` the figure was 77.4% (inactive). Consider `CS(=O)(=O)c1ccc2c(c1)c1c(n2S(=O)(=O)c2ccc(Cl)cc2)CCCC1`, for which the growth is 33.1% (inactive). In the case of `CN1CCN(Cc2ccc(NC(=O)c3cncc(C#Cc4cnc5ccc(O[C@H]6CCOC6)nn45)c3)cc2C(F)(F)F)CC1`, the growth is -48.4% (active).

For the molecule `O=S(=O)(Nc1ccc(-n2cnc3cc(-c4ccc(O)cc4)ccc32)cc1)C1CC1`, the growth was 88.3% (inactive). With `CCc1ccc(NC(=O)N[C@@H](Cc2cc(F)cc(F)c2)C(=O)N[C@@H]2C(=O)N3CCC[C@H]3C(=O)N3CCO[C@H](C)[C@H]3C(=O)N[C@@H](CO)C(=O)N3C[C@H](C)C[C@H]3C(=O)O[C@H]2C)c(F)c1`, the growth was 22.5% (inactive).

With `C=CCn1c(SCC(=O)Nc2cccc(C(=O)/C=C/c3ccccc3)c2)nc2ccccc2c1=O`, the growth is 91.1% (inactive). As to `CN(C)C(=O)C1=NC(CO)C(=O)N(c2ccc(Cl)cc2)N1` (stereo not given), the growth is 105% (inactive).

Take `N#C/C(=C\c1ccc2ccccc2c1)C(=O)Nc1sc2c(c1C#N)CCC2`: the growth is 95.5% (inactive).

Regarding `Cc1ccccc1/C=C/c1nn2c(-c3ccoc3C)nnc2s1`, the growth was 101% (inactive).

In the case of `Cn1cc(-c2nn3cc(-c4cccnc4)nc3s2)c2ccccc21`, the growth was 33.4% (inactive).

For `Oc1ccccc1-c1nnc(SCc2ccc(O)c3ncccc23)n1-c1ccccc1`, the growth was 14.5% (inactive). With `Cc1cccc(NC(c2cc3cccc4ccc5cccc2c5c43)c2nnnn2C(C)(C)C)c1C` (stereo not given) the figure was 93% (inactive); with `COc1ccc(CCN2C(=O)CSC2=S)cc1OC`, 93% (inactive). As for `Cc1ccc(-c2cc(-c3ccc(N(C)C)cc3)n3c(n2)nc2ccccc23)cc1`, the growth was 62.8% (inactive). With `COc1ccc2c(ccn2C(=O)N2c3ccccc3Sc3ccccc32)c1` the figure was 47.3% (inactive). Take `CS(=O)(=O)c1ccc2c(c1)c1c(n2C(=O)c2ccc(Cl)cc2)CCCC1`: the growth was 41.2% (inactive). In the case of `CCOc1ccc2nc(NC(=O)Nc3ccccc3C)sc2c1`, the growth was 58.7% (inactive). Turning to `COc1ccc(-c2nc(SCCC(C)C)nc(N/N=C\c3ccc(O)cc3)c2C#N)cc1`, the growth is 67.6% (inactive). Take `CN1C(=O)N(C)C2C1NN=c1s/c(=C\c3ccccn3)c(=O)n12` (stereo not given): the growth was 98.8% (inactive).

The values above are taken from PubChem BioAssay (NCI).
